PubChem BioAssay (NCI)
About 83,000 compounds went through this panel and 20% of them were active in at least one assay; those are over-represented in the sample as a whole.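 Method: cells in 96-well plates; compound added at one concentration; 48 h incubation; percent growth measured; values under 10 scored active.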 Activity calls are given as the source filed them.

Test system: COLO 205 colon
Assay: NCI-60 one-dose screen, 48 h (100 = growth as untreated, 0 = no growth, -100 = all killed)
Details: 10 µM unless noted

SMILES	growth
O=[N+]([O-])c1ccc(-c2nc(N3CCOCC3)c3c4c(sc3n2)CCCC4)cc1	90.9% (inactive)
COc1cc(N2C(=O)[C@H](O)C2c2ccc(SC)cc2)cc(OC)c1OC (stereo partly specified)	-53.3% (active)
C#Cc1ccc(NC(=O)c2ccc(/C=C/C(=O)c3nccn3C)cc2)cc1	-53.7% (active)
Cc1nnc(NC(=O)c2nc(S(=O)(=O)Cc3ccc(F)cc3)ncc2Cl)s1	-18.8% (active)
Cc1ccccc1/C=C1\CN(C(=O)OC(C)(C)C)C/C(=C\c2ccccc2C)C1=O	-28.5% (active)
C[C@]12C=CC(=O)C=C1CCC1C2[C@@H](O)C[C@@]2(C)C1CC[C@]2(O)C(=O)COC(=O)CCC(=O)O (stereo partly specified)	124% (inactive)
O=C(Cn1c2c(c3ccccc31)CCCC2)Nc1ccc(-c2nc3ccccc3s2)cc1	104% (inactive)
Cc1cc(Cl)ccc1Nc1nc(C(F)(F)F)ccc1C(=O)N/N=C/c1ccc([N+](=O)[O-])cc1	-65.6% (active)
O=C(Nn1c2c(sc1=NCc1ccccc1)C(=O)c1ccccc1C2=O)c1cc2ccc1CCc1ccc(cc1)CC2	106% (inactive)
CC(C)c1ccc(COCc2cc(CN3CCCC3)c(O)c3ncccc23)cc1	18.9% (inactive)
Cn1cccc1C(=O)C1C(c2cccc([N+](=O)[O-])c2)C2C3CCCCC3CN2C12C(=O)Nc1ccc(Cl)cc12 (stereo unspecified)	20.6% (inactive)
